Bioassay records: PubChem, several laboratories
ARNT TACC3 PPI: disrupts binding between human ARNT and TACC3; AlphaScreen His-ARNT PAS-B/GST-TACC3 binding, luminescence; TACC3 fragment carries E629A point mutation; inhibition, % at 9.99 µM; 390,000 compounds, 0.66% hits; AID 623870;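 active = mean inhibition of replicates at least 50% and at least half of replicates each reaching 50%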;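 also: 0% = complete ARNT plus TACC3 wells and 100% = ARNT alone without TACC3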
HSP90 inh: inhibitors of HSP90 luciferase refolding in rabbit reticulocyte lysate; inhibition, % at 5.6 µM; 290,000 compounds, 0.91% hits; luciferase refolding luminescence, 3 h; AID 1789;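 active = inhibition above the screen-wide mean plus 3 SD, computed separately per campaign, cut at about 16% in these data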;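 also: 0% = DMSO wells and 100% = 60 µM geldanamycin wells; inhibitors lower the luminescence because luciferase stays unfolded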
HIF act: HIF pathway transcriptional activation. U2OS HRE-luciferase reporter, luminescence; normalized: DMSO 0%, desferrioxamine 100%. activation, % at 7.5 µM (by protocol). 300,000 compounds, 0.32% hits. AID 1910;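 active = mean activation of at least 10% of the iron chelator positive control signal, with at least half of replicates also reaching 10%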
HSF1 inh: HSF1 inhibition; NIH3T3-HGL HSE-luciferase, MG132-induced, luminescence 8 h; active compounds read low; activity change, negative = inhibition, % at 7.5 µM (by protocol); 300,000 compounds, 0.77% hits;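 active = more than half of replicate wells show activity change below -50%, luminescence cut by over half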;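 also: luciferase reports HSF-1 transcriptional activity via heat shock element; 0% = median of DMSO wells and -100% = zero luminescence signal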
HSF-1 act: increases HSF-1 driven luciferase reporter signal; NIH3T3-HGL HSF-1 luciferase reporter, MG132, 8 h; 100% = twice DMSO control signal; activation, % at 9 µM; 300,000 compounds, 1.7% hits;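 active = mean replicate activation of at least 50% with a set share of replicates each reaching 50%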;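 also: 0% = median of the neutral control wells and 100% = twice that signal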
The depositor's hits bear a star; ? = inconclusive; . = not tested or not shown; + = active, no number. In the library only some 3.1% were active in any assay of this set; here they are far more common.

SMILES	ARNT TACC3 PPI	HSP90 inh	HIF act	HSF1 inh	HSF-1 act
CO[C@H]1CN(C)C(=O)c2ccc(NC(C)=O)cc2OC[C@@H](C)N(C(=O)C2CCC2)C[C@H]1C	-8	.	.	.	.
O=C(O)c1cccc(-n2cccc2/C=C2/SC(=O)N(CC(=O)N3CCCC3)C2=O)c1	3	-4	14*	-7	1
COc1ccc(NC(=O)CSc2nn3c(=O)c(C)nnc3s2)cc1	61*	-3	0	1	-9
Cc1nc(-c2ccc(C(=O)Nc3ccc(F)cc3)cc2)cs1	28	3	0	19	67*
Cc1noc(C)c1NC(=O)N(C)C[C@@H]1Oc2ccc(NC(=O)Nc3ccccc3)cc2CC(=O)N([C@H](C)CO)C[C@@H]1C	-1	.	.	.	.
O=C(Nc1ccc(Cl)c(Cl)c1)Nc1ccc([N+](=O)[O-])cn1	-5	5	3	-6	15
Cc1ccc(S(=O)(=O)CCN2CCC(O)(c3ccccc3)CC2)cc1	-5	-1	0	3	38
Cc1cccc(C)c1OCCOC(=O)c1n[nH]c2ccccc12	-4	3	2	8	14
O=C(Nc1ncccc1O)c1ccc(S(=O)(=O)Nc2ccccc2)cc1	5	.	72*	-18	-21
C/C(=N\NC(=O)c1csc(C)c1C)c1ccco1	-3	-5	1	46	63*
Nc1nc(CSc2nc3ccccc3s2)nc(Nc2ccccc2)n1	.	1	0	31	58*
CCC1(C)Cc2nc3[nH]c(=S)n(-c4ccccc4)c(=O)c3cc2CO1 (stereo not given)	1	2	0	-4	18
COc1ccccc1C(=O)NCCC(=O)NNC(=O)c1ccccc1O	16	.	0	2	-1
C[C@H](CO)N1C[C@H](C)[C@@H](CN(C)C(=O)C2CCCCC2)OCCCC[C@H](C)Oc2ccc(NS(=O)(=O)c3cn(C)cn3)cc2C1=O	-29	.	.	.	.
Cc1cc(C2C(C#N)=C(N)OC3=C2C(=O)CCC3)c(C)s1 (stereo not given)	-2	3	0	1	1
C[C@@H]1CCCCO[C@H](CN(C)C(=O)Nc2ccccc2)[C@@H](C)CN([C@H](C)CO)C(=O)c2cc(NC(=O)c3ccccc3)ccc2O1	-3	.	.	.	.
O=C(CCl)c1ccc2c(c1)CCN2C(=O)C1CCCCC1	-1	-1	3	52	71*
Cc1cc(O)c(NC(=O)c2cc([N+](=O)[O-])ccc2Cl)cc1C	-12	-1	3	99	100*
S=C(c1ccc(-c2cccc(Cl)c2)o1)N1CCCCC1	1	0	3	38	73*
Nc1nc(SCC(=O)Nc2ccc(Br)cc2Br)n[nH]1	2	.	.	.	.
Cc1ccc(OCCNc2ccc(C(F)(F)F)cc2[N+](=O)[O-])cc1	-2	-2	0	19	32
CCC(=O)N1[C@H](CN(C)C(C)=O)[C@H](c2ccc(-c3cccc(F)c3)cc2)[C@@H]1CO	-6	.	.	.	.
O=C(Nc1ccccc1N1CCOCC1)c1cc2ccccc2o1	2	5	1	20	?
CCOC(=O)c1c(C)[nH]c(C(=O)CSc2ccccc2)c1C	0	8	1	27	59*
CN(C)C(=O)C[C@H]1C=C[C@@H](NC(=O)NC2CCCCC2)[C@@H](CO)O1	-5	.	.	.	.
SMILES	ARNT TACC3 PPI	HSP90 inh	HIF act	HSF1 inh	HSF-1 act
CCCN1C[C@H](C)[C@@H](OC)CN(C)C(=O)c2cc(NS(C)(=O)=O)ccc2OC[C@H]1C	-10	.	.	.	.
N#Cc1cccc(-c2ccc3c(c2)[C@@H]2[C@@H](CCN2C(=O)C2CCCCC2)[C@@H](CO)N3)c1	8	.	.	.	.
Cc1ccc(NC(=O)C(=Cc2ccc(C(=O)O)cc2)C(=O)Nc2ccc(C)cc2C)c(C)c1	6	6	-2	470	555*
C/C=C/c1ccc2c(c1)O[C@H](CN(C)C(=O)Cc1cccnc1)[C@@H](C)CN([C@@H](C)CO)S2(=O)=O	1	.	.	.	.
Cc1ccc(SCCCn2cncn2)cc1	-7	3	0	-71*	-79
COc1ccccc1-c1cc(C(F)(F)F)nc(S(=O)(=O)CCCC(=O)Nc2cc(C)on2)n1	20	-1	0	16	19
COc1cccc2cc(-c3ccccc3)c(=O)oc12	0	-3	2	27	62*
Cc1sc2cc3c(c(C(=O)c4ccccc4)[n+]2c1C)-c1cccc2cccc-3c12	.	3	11*	-44	-38
CCCNC(=O)C[C@H]1C[C@@H]2c3cc(NS(=O)(=O)c4ccc(OC)cc4)ccc3O[C@@H]2[C@@H](CO)O1	-5	.	.	.	.
COc1ccc(-n2nnc3c(=O)n(CC(=O)N4CCCc5ccccc54)cnc32)cc1	-1	-5	0	-2	1
Cn1cc([N+](=O)[O-])c(C(=O)Nc2cc(Oc3cccnc3)cc([N+](=O)[O-])c2)n1	.	1	2	114	142*
O=C(CCn1c(=O)oc2ccccc21)Nc1ccccc1	22	-2	1	46	101*
CCn1c(=O)n(CC)c2cc(N3CCCC3)c(NC(=O)c3ccccc3OC)cc21	0	1	0	-2	0
NC1=CC(=O)C(=O)c2ccccc21	18*	.	.	.	.
COc1ccccc1N(C)S(=O)(=O)c1ccc(C(=O)NC(C)c2ccccc2)cc1 (stereo not given)	-3	4	0	-67*	-74
CCS(=O)(=O)c1ccc(N=Nc2ccc(O)c3ncccc23)c(OC)c1	30	4	4	-60*	-57
CCOC(=O)N1CCN(C(=O)c2ccc3oc(CCCc4ccccc4)nc3c2)CC1	3	-1	4	23	61*
Cc1cccc(S(=O)(=O)c2c(N)n(Cc3ccco3)c3nc4ccccc4nc23)c1	-12	2	0	25	28
CCCc1[nH]nc2c1C1(CCN(C(=O)OCc3ccccc3)CC1)C(C#N)=C(N)O2	.	2	0	0	13
Cc1noc(C)c1S(=O)(=O)Nc1ccc2c(c1)C(=O)N([C@H](C)CO)C[C@@H](C)[C@H](CN(C)S(=O)(=O)c1ccccc1)O2	-2	.	.	.	.
Brc1ccc2c(c1)C(c1cccnc1)=NNC(c1cccs1)=N2	14	-3	1	26	64*
COC(C(=O)N/N=C(\C)c1ccc(O)cc1)c1ccccc1 (stereo not given)	0	3	0	1	-17
CN(C)CCCN(C(=O)c1ccc(S(=O)(=O)N2CCc3ccccc32)cc1)c1nc2ccc(Cl)cc2s1	2	16*	0	-26	-42
Cc1cc(=O)oc2c(C)c(OC(C)C(=O)NCCCN3CCOCC3)ccc12 (stereo not given)	4	2	1	-69*	-76
CCN=C1SC(C(=O)Nc2cc(Cl)cc(Cl)c2)CC(=O)N1CC (stereo not given)	+	3	-1	2	17
